# Assay results taken from ChEMBL document CHEMBL3433997, “St. Jude Leishmania screening dataset” (2016).
# What was measured:
# Type in all cases: functional
# [1] = biological target: Solute carrier family 2, facilitated glucose transporter member 1 (Homo sapiens) (UniProt P11166); assay: ST_JUDE_LEISH: Cytotoxicity at 2uM final concentration against transgenic Leishmania Mexicana promastigotes LmGLUT1 that are glucose transport deficient and complemented with the human glucose transporter GLUT1. Activity is measured by DNA content using SYBR green in vitro
# [2] = biological target: Hexose transporter 1 (Plasmodium falciparum) (UniProt O97467); assay: ST_JUDE_LEISH: Cytotoxicity at 2uM final concentration against transgenic Leishmania Mexicana promastigotes LmPfHT that are glucose transport deficient and complemented with the Plasmodium falciparum hexose transporter. Activity is measured by DNA content using SYBR green in vitro
# [3] = biological target: Glucose transporter (Leishmania mexicana) (UniProt O61059); assay: ST_JUDE_LEISH: Cytotoxicity at 2uM final concentration against transgenic Leishmania Mexicana promastigotes LmGT2 that are glucose transport deficient and complemented with the L. Mexicana glucose transporter 2. Activity is measured by DNA content using SYBR green in vitro
# Sequence of Solute carrier family 2, facilitated glucose transporter member 1 (Homo sapiens) (P11166 whole entry): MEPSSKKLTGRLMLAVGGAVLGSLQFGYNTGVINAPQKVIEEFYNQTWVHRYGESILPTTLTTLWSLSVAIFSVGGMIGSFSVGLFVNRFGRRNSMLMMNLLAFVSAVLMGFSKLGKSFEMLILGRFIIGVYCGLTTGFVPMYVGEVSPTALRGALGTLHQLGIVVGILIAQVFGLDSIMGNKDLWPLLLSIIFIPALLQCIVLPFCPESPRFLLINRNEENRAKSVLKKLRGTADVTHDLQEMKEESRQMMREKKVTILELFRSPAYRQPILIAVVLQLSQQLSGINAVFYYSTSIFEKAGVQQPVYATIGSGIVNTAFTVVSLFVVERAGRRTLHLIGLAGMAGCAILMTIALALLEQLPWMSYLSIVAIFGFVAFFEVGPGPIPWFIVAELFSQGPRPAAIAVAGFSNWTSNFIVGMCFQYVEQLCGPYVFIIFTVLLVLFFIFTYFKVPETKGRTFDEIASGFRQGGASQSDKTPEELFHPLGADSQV
SMILES,inhibition [1] [%],inhibition [2] [%],inhibition [3] [%]
COc1ccc(-c2cccc(NC(=O)c3cccc(F)c3)c2)cc1CN1CCCN(C)CC1,2.17,1.16,-0.49
O=C(/C=C/c1ccc(Cl)c(Cl)c1)NC1CCC(CN2CCC(Cc3c[nH]c4ccccc34)CC2)CC1 (centres undefined),2.9,3.43,3.79
COc1cc2cc(Cc3cnc(N)nc3N)ccc2c(OC)c1OC,0.96,-0.27,1.56
Nc1cccc(CNCc2ccc(-c3cccc(-c4nc5ccccc5[nH]4)c3)cc2)c1,1.2,0.24,-0.54
CN1CCN(c2ccc(Nc3ncc(C#N)c(Nc4ccccc4C(N)=O)n3)cc2)CC1,75.6,81.4,55.1
Cn1c(N)cc(-c2ccc(Br)cc2)c2c(=O)nc(N)nc1-2,6.75,4.96,5.76
N#CC(c1ccc(F)cc1)c1ccc2c(C(F)(F)F)cc(C(F)(F)F)nc2n1 (centres undefined),3.66,4.6,1.81
CC12CC3CC(C)(C1)CC(Nc1nc(N4CCOCC4)nc4ccccc14)(C3)C2,2.67,2.82,-0.7
Nc1nc(N)c2c(ccc3c2ccn3CCCC2CCCNC2)n1 (centres undefined),0.22,-0.13,1.44
COc1ccccc1CNC(=O)c1cc(C2CC2)nc2c1cnn2C(C)C,15.2,11.5,8.12
COc1cc2c(cc1OC)C(C(=O)c1ccccc1)=NCC2,1.66,2.92,2.28
CC(C)CC1c2[nH]c3ccccc3c2CCN1C(=O)CCc1ccccc1 (centres undefined),5.53,5.28,4.41
COc1ccc(-c2cnc3ccc(NCc4ccc(S(N)(=O)=O)cc4)nn23)cn1,4.78,4.83,5.05
N#CCOc1c(C2CCN(CCCCNC(=O)c3ccc(-c4ccc(C(F)(F)F)cc4)cc3)CC2)ccc2c1CCCC2,4.16,3.28,3.28
OC(CNc1ccnc(Nc2ccc(Cl)cc2)n1)c1ccc(C(F)(F)F)cc1 (centres undefined),4.91,4.91,2.64
CCOc1ccc2nc(NC(=O)c3csnn3)sc2c1,4.69,3.55,-1.06
Cc1cc2c(NC(=O)NC3CCN(CCc4cccc(Cl)c4)CC3)cccc2cn1,-1.26,1.1,-3.28
CCNc1cc(C(=O)N[C@@H](Cc2cccc(Cl)c2)[C@H](O)CNC(C)CCCC(C)C)cc(N2CCCCS2(=O)=O)c1 (some centres undefined),-0.84,-1.5,-4.25
CCOC(=O)c1ccc(NC(=O)NNC(=O)c2ccc(CCN3CCC(c4nc(COCC(F)(F)F)c(-c5ccc(F)cc5)o4)CC3)cc2)cc1,1.09,1.22,0.84
CC(=O)Nc1ccc(CN(Cc2ccc(C)cc2)Cc2cccc(Oc3ccccc3)c2)cc1,2.75,3.12,2.62
CN(C)CCN(C)Cc1ccc(-c2ccc(NC(=O)c3ccc(Cl)cc3)cc2)cc1,21.2,11.3,7.17
CC(C)N1CCC(N(Cc2ccc(-c3ccc(C(F)(F)F)cc3)cc2)C(=O)Cn2c(SCc3cccc(F)c3F)nc(=O)c3ccccc32)CC1,6.03,4.99,4.15
O=C(C(=O)c1ccc(Nc2ccnc3cc(-c4ccccn4)ccc23)cc1)c1ccccc1,-1.32,-0.47,-2.63
CCCC(C)N(Cc1ccc(C(C)(C)C)cc1)C(=O)c1cccc(OC)c1 (centres undefined),-0.57,-0.47,-2.72
Cc1cccc2nc(-c3cccc(-c4ccc(CN5CCC(C(N)=O)CC5)cc4)c3)[nH]c12,9.22,9.68,9.06

SMILES,inhibition [1] [%],inhibition [2] [%],inhibition [3] [%]
Cc1cccc(Oc2cccc3[nH]nc(N)c23)c1,3.75,3.96,3.98
COc1ccc(CCN(C)CCOc2ccc(NC(=O)c3cccc4c(=O)c5cc(SC)ccc5[nH]c34)cc2)cc1OC,9.29,8.61,6.56
COc1ccc(-c2cnc(N)c(-c3nc4cc(Br)ccc4[nH]3)c2)cc1,9.38,11.3,6.12
c1ccc(C2CCN(Cc3ccc(-c4c[nH]c5nc(NC6CCCC6)ncc45)cc3)CC2)cc1,2.79,2.07,1.65
CC(=O)Nc1nc(C)c(-c2csc(Nc3ccc(Cl)cc3)n2)s1,-0.76,-1.35,-2.23
Cc1ccc(NC(=O)c2ccc3ncccc3c2)cc1OC1CCN(Cc2ccsc2)C1 (centres undefined),3.87,1.3,0.48
O=C(c1cccs1)N1N=C(c2cccs2)CC1c1cccc([N+](=O)[O-])c1 (centres undefined),8.21,5.4,7.21
CC(Oc1ccc(C(=O)c2ccc(F)cc2)cc1)C(=O)N1CCc2ccccc21 (centres undefined),-1.44,-0.96,0.7
CCNCCCC(C)Nc1ccnc2cc(Cl)ccc12 (centres undefined),-2.28,-2.68,-2.34
Cc1cccc2nc(-c3ccc(-c4cccc(CN5CCCC(N)C5)c4)s3)[nH]c12 (centres undefined),12.7,11.2,11.7
Cc1ccccc1C1CCN(C2CCC(NC(=O)/C=C/c3ccc(F)cc3)CC2)CC1 (centres undefined),-1.42,-0.14,0.53
NC1=NC2(CCCCC2)N(OCCCCCCc2ccccc2)C(N)=N1,2.09,1.39,0.69
COc1ccc2nccc([C@@H](O)CN3CCC(NC(=O)/C(=C/c4ccccc4)c4ccc(-c5ccccc5)cc4)CC3)c2c1,1.6,0.83,0.6
CCN(CC)CC(O)CNc1c2ccc([N+](=O)[O-])cc2nc2cc(OC)c(OC)cc12 (centres undefined),69,71.7,42
Cc1sc(C)c(CNCCCNc2cc(=O)c3ccccc3[nH]2)c1Br,2.08,2,-3.4
COC(=O)Cn1c(C2CCN(CC3CCC(NC(=O)/C=C/c4ccc(Cl)c(Cl)c4)CC3)CC2)nc2ccccc21 (centres undefined),1.86,0.18,2.43
CCCCCCN1CCC(CNCc2cccc([N+](=O)[O-])c2)CC1,5.28,9.36,5.95
CC(C)CC(=O)N1CCNC[C@@H]1C(=O)NCc1ccc(Cl)c(Cl)c1,2.93,1.04,3.02
COc1nc2c(CCN3CCC(NCc4ccc5c(n4)NC(=O)CO5)CC3)c(Cl)cnc2cc1F,7.62,8.51,7.05
CC1(C)NC(N)=NC(=N)N1OCCCCOc1ccccc1,-2.95,0.84,-0.45
COc1cc(Nc2ncnc3cc(OC)c(OC)cc23)cc([N+](=O)[O-])c1,-1.65,0.11,-0.41
COc1cc2nc(N3CCC(CNC(=O)c4ccc(-c5ccc(-c6noc(C)n6)cc5)cc4)CC3)nc(N)c2cc1OC,64.1,45.5,41.6
CCCCSc1ccc2nc(-c3c[nH]c4ccc(C#N)cc34)cn2c1,-0.49,3.17,3.81
CO/C(=C\C=C\c1cc2cc(Cl)c(Cl)cc2[nH]1)C(=O)NCCCN1CCN(c2cccc(OC)c2)CC1,8.59,8.04,9.1
O=C(c1cccc(-c2cccc(-c3nc4ccccc4[nH]3)c2)c1)N1CCCCC1CN1CCC(O)C1 (centres undefined),0.33,0.78,0.03

SMILES,inhibition [1] [%],inhibition [2] [%],inhibition [3] [%]
Fc1ccc(-c2cncc(Nc3ccncc3)n2)cc1,6.02,7.91,8.39
COc1ccc(-c2cccc(NC(=O)c3cccs3)c2)cc1CN1CCCN(C)CC1,0.38,0.37,-1.25
CC(C)NCc1cccc(-c2ccc(NC(=O)c3cccc(C#N)c3)cc2)c1,0.25,0.74,2.32
CCCN(CCC)CCCNc1ccc(C(=O)Nc2ccc(C(C)C)cc2)cc1[N+](=O)[O-],32.7,22.2,13.2
CCOC(=O)c1cc(Cl)cc(Cl)c1OCCCON1C(=N)N=C(N)NC1(C)C,0.88,0.77,1.35
CC(C)(C)OC(=O)NCc1ccc(Nc2nnc(-c3cccc(C(=O)NCc4cc(C(F)(F)F)cc(C(F)(F)F)c4)c3)o2)cc1,7.94,7.58,5.41
COc1ccc(NC(=O)CCNc2cc(C)nc(NCCc3ccc(F)cc3)n2)cc1,-0.52,0.39,-0.01
Cc1cc(OCCCN2CCC(NS(=O)(=O)c3ccc(C(F)(F)F)cc3)CC2)c2ccccc2n1,1.59,0.36,0.63
CC(C)CCNc1nc(NCc2ccccc2)c2cc(O)ccc2n1,5.89,5.74,1.03
COc1ccc(-c2cccc(CNC3CCN(C)CC3)c2)cc1S(=O)(=O)NCc1ccccc1,4.97,4.06,4.42
COc1ccc2[nH]c(C)cc(=NN=Cc3cc(C)ccc3O)c2c1,13.1,11.2,8.77
Nc1ccc2c(N)c3ccccc3nc2c1,0.33,0.2,-1.77
CC(C)c1cc(N)c2cc(NC(=O)COCC(=O)Nc3ccc4nc(C(C)C)cc(N)c4c3)ccc2n1,5.18,5.67,5.02
COc1cccc(C(=O)Nc2ccc(Oc3ccc(Cl)cc3)cc2)c1,-1.17,-0.22,-1.01
CNC(=O)c1c(NC(=O)c2cccs2)sc2c1CCCC2,1.2,1.4,1.44
Cc1ccccc1C1CCN(C2CCC(NC(=O)/C=C/c3ccc(OC(F)(F)F)cc3)CC2)CC1 (centres undefined),-0.78,-1.35,0.34
C=CCN1CCC(N(Cc2cccc(Oc3ccccc3)c2)C(=O)C(c2ccccc2)c2ccccc2)CC1,-1.05,-2.14,-2.94
CN1CCc2cc(NS(=O)(=O)c3ccc(-c4ccc(Cl)cc4)cc3)c(OCCCN3CCCCC3)cc2CC1,1.09,-0.92,0.92
CN1CCN(c2ccc(CNc3ccc4ncc(-c5ccc(OC(F)(F)F)cc5)n4n3)cc2)CC1,-2.29,-1.23,-1.25
COc1ccc(Cn2ccc3c4c(N)nc(N)nc4ccc32)cc1,97.9,89.3,90.1
COc1ccc(CC(=O)NC(CCCN2CCC(c3ccccc3)CC2)c2ccc(Cl)c(Cl)c2)cc1OC (centres undefined),1.29,2.2,0.22
O=C(N[C@H]1CCN(Cc2ccc(OC3CCN(Cc4ccccc4)CC3)cc2)C1)c1ccc(Cl)c(Cl)c1,-0.36,-1.3,-1.06
O=C(Nc1ccccc1)N(Cc1cccc(-c2ccc(CNC3CCCC3)cc2)c1)C1CCN(Cc2ccccc2)CC1,5.58,4.72,2.99
